MITF primary = MITF inhibitors, primary screen, biochemical, AlphaScreen, human; Microphthalmia-associated transcription factor (Homo sapiens), O75030; AlphaScreen MITF homodimerization, bead proximity signal; inhibition, % at 2.6 µM; 650,000 tested, 0.91% active; AID 1259374, 2018; in the data active means inhibition above about 50%;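 further: 0% = vehicle wells with protein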
Target sequence (O75030 whole entry, looked up): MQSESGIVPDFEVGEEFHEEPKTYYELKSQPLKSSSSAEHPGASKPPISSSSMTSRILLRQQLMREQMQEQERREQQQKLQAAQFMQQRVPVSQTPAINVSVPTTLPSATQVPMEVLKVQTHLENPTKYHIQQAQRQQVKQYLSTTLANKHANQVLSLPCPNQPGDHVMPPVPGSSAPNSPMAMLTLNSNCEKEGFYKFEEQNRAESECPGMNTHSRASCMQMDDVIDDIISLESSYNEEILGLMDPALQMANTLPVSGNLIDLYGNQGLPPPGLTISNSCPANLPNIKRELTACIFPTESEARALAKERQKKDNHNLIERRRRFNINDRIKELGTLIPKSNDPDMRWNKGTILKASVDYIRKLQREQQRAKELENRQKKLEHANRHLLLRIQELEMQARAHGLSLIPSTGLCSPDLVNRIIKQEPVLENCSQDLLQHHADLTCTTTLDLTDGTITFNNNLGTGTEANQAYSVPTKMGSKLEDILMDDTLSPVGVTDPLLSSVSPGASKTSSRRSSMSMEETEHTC
GPR151 activ = activators of human GPR151, primary screen, cell-based, PathHunter beta-arrestin, luminescence | G-protein coupled receptor 151 (Homo sapiens), Q8TDV0 | PathHunter beta-arrestin GPR151 cells | activation, % at 11.2 µM | 650,000 tested, 1% active | AID 1508602, 2020; in the data active means activation above about 4.9%;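 further: 0% = median of compound wells and 100% = cells with positive control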
TEAD-YAP inh = TEAD-YAP interaction inhibition, primary screen, TEAD-YAP interaction inhibitor project, luminescence, HEK-TIYL cells. inhibition, % at 9.12 µM. AID 1259422, 2018. 640,000 tested, 1.4% active. TEAD-Gal4/YAP UAS-luciferase luminescence; in the data active means inhibition above about 32%;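 further: 0% = median of test compound wells and 100% = reference inhibitor wells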
FBW7 activator = FBW7 E3 ligase activators, primary screen, biochemical, AlphaScreen, human; F-box/WD repeat-containing protein 7 (Homo sapiens), Q969H0; AlphaScreen FBW7–phospho-cyclin E peptide binding, activator screen; normalized activity (activation), % at 26.1 µM; 650,000 tested, 0.13% active; in the data active means normalized activity above about 1.9%;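 further: purified mutant Fbw7 with reduced substrate affinity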
MITF confirm = MITF inhibitors, retest of hits, confirmation, biochemical, AlphaScreen, triplicate. inhibition, % at 2.6 µM. 4,700 tested, 16% active. shares compounds with MITF primary. AlphaScreen MITF homodimerization, biotin/His-MITF beads;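 active means inhibition above a cutoff derived from the DMSO control wells, cut at about 28% in these data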;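 further: 0% = MITF dimer wells with DMSO only; inhibitors lower the bead chemiluminescence by keeping MITF from dimerizing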
AlphaScreen intf2 = AlphaScreen optical interference compounds, counter-screen for MITF inhibitor project, biochemical, triplicate | inhibition, % at 2.6 µM | LysRS AlphaScreen counterscreen, signal interference | shares compounds with MITF primary | 4,700 tested, 7.6% active;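 active means inhibition above a cutoff derived from the DMSO control wells, cut at about 30% in these data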
The depositor's hits bear a star; . = no result shown. In the library only some 3.4% were active in any assay of this set; here they are far more common.

SMILES	MITF primary	GPR151 activ	TEAD-YAP inh	FBW7 activator	MITF confirm	AlphaScreen intf2
Fc1ccc(Nc2ncnc3sc4c(c23)CCCC4)cc1Cl	-16.0	0.3	0.1	0.1	.	.
O=C(CNC1CCCCC1)NC(c1ccccc1)c1ccccc1	51.9*	0.7	-0.6	-0.1	12.1	8.6
CCOC(=O)c1c(NC(=O)c2cccs2)sc(C(=O)Nc2ccccc2OC)c1C	3.2	0.5	-1.9	-0.1	.	.
O=C(c1ccccc1F)N1CCN(Cc2ccccc2Cl)CC1	48.2	-0.7	-8.6	0.0	.	.
CS(=O)(=O)c1ccc2c(c1)NC(=O)C(Cc1ccccc1)N2C(=O)Cc1ccccc1 (centres undefined)	13.9	-1.1	1.6	-0.2	.	.
Cc1nc(N2CCN(Cc3ccc4c(c3)OCO4)CC2)c2c(C)c(C)sc2n1	73.6*	2.8	14.7	0.0	7.2	6.6
OC(CNCC(c1ccco1)N1CCCC1)COCc1ccccc1Cl (centres undefined)	60.7*	0.2	11.8	0.0	-11.0	0.8
O=[N+]([O-])c1ccccc1CN1CCN(C2CCCC2)CC1	72.9*	-0.5	1.3	-0.1	9.1	1.7
CC(C)CC(=O)N1CCN(c2ccc(-c3ccccn3)nn2)CC1	125.4*	-2.6	-5.0	-1.6	114.1*	100.6*
Clc1ccc(OCCN2CCNCC2)c(Cl)c1	44.9	1.2	4.9	-0.2	.	.
CCC(C)NCCOCCOc1ccc(Cl)c(Cl)c1 (centres undefined)	66.5*	1.4	-5.8	-0.1	-2.7	-4.9
N#Cc1ccc(NC(=O)c2cc(-c3ccc(Cl)cc3)on2)cc1	-6.2	-0.6	8.1	0.0	.	.
OC(CNCC(c1ccco1)N1CCCC1)COc1ccccc1 (centres undefined)	53.7*	-1.9	5.9	-0.3	-4.2	1.1
C/C(Cl)=C/Cn1c(NCCc2ccccc2)nc2c1c(=O)n(C)c(=O)n2C	-1.0	0.3	5.9	-0.2	.	.
Clc1ccccc1OCCCCN1CCNCC1	54.5*	-0.7	-5.8	-0.1	-6.0	-6.6
CC(C)N1CCN(C(=O)c2ccncc2)CC1	78.0*	-0.8	1.3	-0.1	-2.7	-0.3
CCCS(=O)(=O)N1CCN(Cc2ccccc2F)CC1	56.9*	0.1	6.1	0.5	0.2	-3.5
CCCn1c(CCC(=O)Nc2ccc(C)cc2)nc2cccnc21	1.8	-0.2	7.5	0.0	.	.
Cc1cc2ccccc2n2c(=O)n(Cc3cscn3)nc12	-2.4	0.0	-6.6	1.0	.	.
Cc1ccc(CN2CCN(S(=O)(=O)c3ccccc3)CC2)cc1	70.7*	2.7	-3.2	0.6	-5.1	5.2
Cn1c(-c2ccc(-c3ccccc3)cc2)cnc1NCc1cccnc1	62.9*	0.1	-43.8	0.7	-13.4	-3.0
Oc1ccc(CCNc2ccnc(-c3ccc(N4CCOCC4)nc3)n2)cc1	1.9	-3.6	6.9	0.7	.	.
CCOC(=O)N1CCN(C(c2ccccn2)c2c(C)[nH]c3ccccc23)CC1 (centres undefined)	6.8	-0.5	3.6	-0.1	.	.
Cc1ccc(N/C(=N/c2nc(C)cc(C)n2)NC(=O)c2ccccc2)cc1	0.3	0.6	0.1	-0.1	.	.
CCOC(=O)c1c(-c2ccc(CC)cc2)csc1N	-7.8	-0.3	-3.9	0.0	.	.
SMILES	MITF primary	GPR151 activ	TEAD-YAP inh	FBW7 activator	MITF confirm	AlphaScreen intf2
COC(=O)CN(CCN(CC(=O)O)CC(=O)OC)CC(=O)O	55.0*	0.0	-11.9	0.6	40.8*	-26.9
CCCOc1ccc(C2NC(=O)NC(C)=C2C(=O)OCC)cc1OC (centres undefined)	8.8	0.9	-5.1	-0.1	.	.
CC1Cc2cc(S(=O)(=O)CCC(=O)Nc3ccccc3)ccc2N1C(=O)C1CC1 (centres undefined)	-2.5	0.1	5.1	-0.2	.	.
C=CCNC(=O)CN1CCC(Cn2cnc3cc(C)c(C)cc32)CC1	54.3*	0.4	13.1	-0.3	18.2	14.8
COCCNc1cc(-c2ccccn2)nc(-c2ccccn2)n1	115.5*	0.7	21.6	-0.9	117.8*	100.3*
O=C(Nc1ccccn1)c1cn(-c2ccc(Cl)cc2)c(=O)c2ccccc12	-0.2	-0.7	6.4	0.1	.	.
Cc1c(C(=O)NC(C)c2ccccc2)sc2ncnc(N3CCOCC3)c12 (centres undefined)	-7.3	-1.0	-25.1	-0.2	.	.
CCOC(=O)c1ccc(NC(=O)CC2S/C(=N/N=C3\CSC(=O)N3)NC2=O)cc1 (centres undefined)	25.2	-0.9	5.7	-1.7	.	.
CC(C)c1ccc(N(C)S(=O)(=O)c2ccc3[nH]cc(C(=O)N4CCOCC4)c(=O)c3c2)cc1	20.1	-0.2	3.7	-0.6	.	.
COCCNC(=O)c1sc2nc(C)nc(N3CCN(C)CC3)c2c1C	4.1	-0.6	-0.5	-0.1	.	.
COc1ccc(O)c(CN[C@H]2C[C@@H](C(=O)NC(C)C)N(Cc3ccc4ccccc4c3)C2)c1	-3.8	0.2	-1.4	-0.1	.	.
O=C(CN1CCCCC1)NC(c1ccccc1)c1ccccc1	53.4*	-0.9	-5.8	-0.2	13.4	7.0
COc1cc(CN2CCN(Cc3ccccc3C)CC2)cc(OC)c1	80.1*	-0.5	-2.9	-0.3	2.2	10.2
Cc1cc(C2C(C#N)=C(N)N(c3ccccc3Cl)C3=C2C(=O)CC(c2ccccc2)C3)c(C)s1 (centres undefined)	56.8*	0.2	2.7	0.0	-6.9	0.4
CC1(C)C2CC=C(COCC(O)CN3CCN(Cc4ccc5c(c4)OCO5)CC3)C1C2 (centres undefined)	70.5*	3.1	4.4	-0.3	2.1	1.9
COc1cc2nc(N3CCN(c4nc(N)c5cc(OC)c(OC)cc5n4)CC3)nc(N)c2cc1OC	-74.2	-1.4	1.6	1.7	.	.
CC(=O)Nc1ccc(Nc2cc(C)nc3c(C)cc(C)cc23)cc1	1.0	-0.3	9.4	-0.3	.	.
COc1ccc(N2C(=O)CN(C(=O)c3ccc(OC)o3)CC23CCCC3)cc1	8.1	0.4	7.9	0.1	.	.
Cn1c(-c2ccc(F)cc2)cnc1NCc1cccc(F)c1	52.7*	-0.6	-8.7	0.5	-4.3	-4.8
CN(C)CCCN(CCCN(C)C)Cc1cccc(C(F)(F)F)c1	56.7*	2.4	6.4	-0.1	-6.1	-4.4
Cn1c(=O)[nH]c(=O)c2c1nc(Cl)n2CC(N)=O	82.3*	0.2	-1.2	0.0	2.2	9.6
COc1ccc(CN2CCN(CC3CC=CCC3)CC2)cc1 (centres undefined)	60.6*	-0.2	2.0	-0.2	-9.2	-5.0
CN(C)c1ccc(NC2CC(=O)N(c3ccc(O)cc3)C2=O)cc1 (centres undefined)	71.2*	1.9	11.9	-0.5	30.3*	31.0*
Cc1cc(OCCN2CCNCC2)cc(C)c1Cl	61.9*	0.5	4.9	-0.1	0.0	1.6
COc1ccc(NC(=O)c2c(NC(C)=O)sc3c2CCC(C(C)(C)C)C3)cc1 (centres undefined)	7.0	0.5	7.6	0.0	.	.
SMILES	MITF primary	GPR151 activ	TEAD-YAP inh	FBW7 activator	MITF confirm	AlphaScreen intf2
O=C(CN1CCC(Cn2cnc3ccccc32)CC1)N1CCC(Cc2ccccc2)CC1	73.5*	-0.7	60.9*	0.0	8.4	9.9
O=[N+]([O-])c1ccccc1CN1CCC(N2CCCCCC2)CC1	79.4*	-0.1	5.5	-0.3	4.2	-0.1
CN1CCc2cc(CNC3CCN(c4ccc(C(=O)NC5CCCC5)cc4)CC3)ccc21	-14.7	-1.0	-1.1	-0.7	.	.
COc1cc(OC)cc(C(=O)N2CCN(Cc3ccc(OC)c(OC)c3)CC2)c1	35.0	1.4	2.9	-0.2	.	.
Cn1nccc1Nc1nc2ccc(C(=O)NCc3ccccc3)cc2s1	10.4	-1.3	6.8	0.9	.	.
CCOC(=O)CSc1nc2sc3c(c2c(=O)n1C1CCCCC1)CCN(C)C3	3.9	-0.5	15.2	2.3*	.	.
